The structures appear in SMILES notation. Records with an inconclusive call do not appear. The source made the active and inactive calls. The call rests on the fitted dose curve; in most records, active means well fitted inhibition curve with a large enough effect; inconclusive means small, poorly fitted or top-dose-only effect; inactive means flat fitted curve, though single readings scatter.

The test concerns CRL-7250. In words: qHTS assay to identify novel small-molecules to repurpose for Merkel cell carcinoma treatment (AID 1296009). Further: nearly all actives have a fitted effect of over 60% in size. To be noted: MCC and control cell lines, CellTiter-Glo viability, 72 h; at 44.8 µM (top of the series) unless noted. The gist of the method: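 Cells exposed to NPC (8-point) and MIPE (11-point) compound dilutions for 72 hr at 37 degree celsius; viability read by CellTiter-Glo luminescence, normalized to no-cell and DMSO in-plate controls.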
Background: qHTS replaces the single test concentration by a dilution series.
Consider `Cc1ccccc1OCC(O)CO` (configuration not stated), for which the result was inactive.

In the case of `CC(C)(C)NCC(O)COc1cccc2c1C[C@H](O)[C@H](O)C2` (some centres not stated), the compound was called inactive.

As for `Cc1nc(-c2ccc(Cl)cc2)oc1COC(C)(C)C(=O)O`, the compound was classed as inactive.

On to `C[N+]1(C)[C@@H]2CC(OC(=O)[C@H](CO)c3ccccc3)C[C@H]1[C@@H]1O[C@@H]12` (some centres not stated), for which the call was inactive.

With `NC(=O)NC1N=C([O][Al])NC1=O` (configuration not stated), the call was inactive.

As for `CC(C)c1ccc2oc3nc(N)c(C(=O)O)cc3c(=O)c2c1`, the result was inactive.

`COc1cc(C(=O)NS(=O)(=O)c2ccccc2C)ccc1Cc1cn(C)c2ccc(NC(=O)OC3CCCC3)cc12`: the compound was classed as inactive.

Regarding `CC(=O)O[C@]1(C(C)=O)CC[C@H]2[C@@H]3C[C@H](C)C4=CC(=O)CC[C@]4(C)[C@H]3CC[C@@]21C`, the call was inactive.

Regarding `NCCCNCCSP(=O)(O)O`, the outcome is “inactive [at 9.27 µM]”.

Turning to `O=C(N[C@H](CO)[C@H](O)c1ccc([N+](=O)[O-])cc1)C(Cl)Cl`, the compound was classed as inactive.

Consider `O=C1CC(c2ccc(Cl)cc2)CC(=O)N1`, for which the call was inactive.

Consider `COC(=O)CCCCC(CCSS/C(CCO)=C(\C)N(C=O)Cc1cnc(C)nc1N)SC(C)=O` (configuration not stated), for which the result was inactive.

With `NNC(=O)c1ccncc1`, the outcome was inactive.

As to `C[C@]12C=CC(=O)C=C1CC[C@@H]1[C@@H]2C(=O)C[C@@]2(C)[C@H]1CC[C@]2(O)C(=O)CO`, the outcome was “inactive [at 17.4 µM]”.

In the case of `CCC(Cc1c(I)cc(I)c(N)c1I)C(=O)O` (configuration not stated), the result was inactive.

With `CC(C)(Sc1cc(C(C)(C)C)c(O)c(C(C)(C)C)c1)Sc1cc(C(C)(C)C)c(O)c(C(C)(C)C)c1`, the compound was classed as inactive.

Consider `O=C(OOC(=O)c1ccccc1)c1ccccc1`, for which the outcome was inactive.

For the compound `Cn1nnc2c(C(N)=O)ncn2c1=O`, the compound was called inactive.

As for `CC1COc2c(N3CCN(C)CC3)c(F)cc3c(=O)c(C(=O)O)cn1c23` (configuration not stated), the outcome was inactive.

For `CNNCc1ccc(C(=O)NC(C)C)cc1`, the result was inactive.

As for `C[C@](N)(Cc1ccc(O)cc1)C(=O)O`, the outcome is “inactive [at 4.96 µM]”.

Regarding `O=C(O)c1c(O)c(-c2ccccc2)nc2ccccc12`, the compound was called inactive.

In the case of `CCCCCCCCCCCCCCCC(=O)NCCO`, the compound was classed as inactive.

On to `COc1cc2c(Nc3ccc(Br)cc3F)ncnc2cc1OCC1CCN(C)CC1`, for which the compound was called inactive.

As for `Cc1cc(OI)c(C(C)C)cc1-c1cc(C(C)C)c(OI)cc1C`, the result was inactive.

In the case of `CCCCCCCC/C=C/C(=O)O`, the outcome was inactive.

For the compound `Oc1ccc(Cl)c2cccnc12`, the call was inactive.

For the compound `NC(=O)N[C@@H](CCC(=O)O)C(=O)O`, the call was inactive.

On to `COc1cc2nc(Cl)nc(N)c2cc1OC`, for which the outcome was inactive.

As to `CC(=O)OCC(=O)[C@@]1(OC(C)=O)[C@@H](C)C[C@H]2[C@@H]3C[C@H](F)C4=CC(=O)C=C[C@]4(C)[C@@]3(F)[C@@H](O)C[C@@]21C`, the outcome was inactive.

Consider `CC(CCc1ccccc1)NCC(O)c1ccc(O)c(C(N)=O)c1` (configuration not stated), for which the compound was classed as inactive.

As to `COc1ccc(C(=O)c2ccccc2O)c(O)c1`, the compound was classed as inactive.

For `CCN(CC)C(C)CN1c2ccccc2Sc2ccccc21` (configuration not stated), the call was inactive.

Consider `NC(=O)NS(=O)(=O)c1ccc(Cl)cc1`, for which the call was inactive.

Regarding `O=C(COCCOCCOCC(=O)Nc1c(I)cc(I)c(C(=O)O)c1I)Nc1c(I)cc(I)c(C(=O)O)c1I`, the outcome was inactive.

With `CCCCCCCCCCC[C@@H](C[C@@H]1OC(=O)[C@H]1CCCCCC)OC(=O)[C@H](CC(C)C)NC=O`, the call was inactive.

Take `CC(N=C(NC#N)Nc1ccncc1)C(C)(C)C` (configuration not stated): the call was inactive.

The values above are taken from PubChem BioAssay (NCATS).
